Lmaj promast – inhibitors of Leishmania major promastigote growth; 9% of 200,000 active; inhibition, % at 10 µM; Leishmania major promastigotes, resazurin fluorescence viability; in the data active = inhibition above about 50%;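 also: promastigotes grown with compound for 44 hours at 28 °C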
Ins promoter up – MIN6 insulin promoter up-regulation; MIN6 insulin promoter-GFP reporter, high-content imaging; hits give high values; z-score at 5 µM; 0.3% of 190,000 active;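 active = z-score above 3 at 5 µM with at least 500 cells counted in the well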
PTEN del growth – suppresses growth of cells with PTEN deletion; HCT116 PTEN-null viability, CellTiter-Glo, 60 h; hits give low values; viability, % at 10 µM; 1.2% of 140,000 active; AID 827;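 active = viability at or below a set limit, 4 SD under the median of all tested compounds, cut at about 3.7% in these data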;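 also: PTEN knockout HCT116 line with beta catenin targeted HCT116 as companion control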
Autophagy mod – autophagy modulation, high-content screen; calls only at 10 µM (by protocol); 0.98% of 190,000 active; MEF GFP-LC3 puncta imaging; test concentration mostly 10 µM;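 active = percentage of spot-positive cells more than 3 SD above its plate mean, without a fluorescence outlier flag or 80% toxicity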
Insulin prom inh – TRM-6 insulin promoter activity inhibition; 0.9% of 130,000 active; AID 1273; TRM-6 cells (human fetal islet line), insulin promoter-eGFP reporter, imaging; reporter expression induced with tamoxifen; inhibition, % at 2 µM;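 active = inhibition above the mean plus 3 SD, with well images judged a real hit on visual review, cut at about 60% in these data, passing the limit was not always enough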
bCat KO growth – beta-catenin-lacking colon tumor cell growth suppression; HCT116 beta-catenin knockout viability, CellTiter-Glo, 60 h; hits give low values; viability, % at 10 µM; 1.5% of 140,000 active;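 active = viability at or under a set limit, the compound median less 4 SD, cut at about 6% in these data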
Numbers stand for hits. The list is not random: actives were taken first. Their share in the collection is about 9.6%.

Cc1conc1NC(c1cccs1)c1ccc2cccnc2c1O (centres undefined) was read as Lmaj promast 99, Ins promoter up inactive, PTEN del growth 2.6, Autophagy mod inactive and bCat KO growth 3.5.
COCCn1c(SC(C)C(=O)Nc2ccc3c(c2)OCCO3)nc2ccccc2c1=O (centres undefined) was read as Lmaj promast inactive, Ins promoter up inactive, PTEN del growth inactive, Autophagy mod inactive and bCat KO growth inactive.
CSc1nc(C)c(CCO)c(=O)[nH]1 was read as Lmaj promast inactive, Ins promoter up inactive and Autophagy mod inactive.
Screening Cc1ccc2cc(CN(CCN(C)C)C(=O)Nc3ccc(Cl)cc3)c(=O)[nH]c2c1 returned Lmaj promast inactive, Ins promoter up inactive and Autophagy mod inactive.
`CCCc1c2ccccc2nc2ccccc12` gave Lmaj promast inactive, Ins promoter up inactive, PTEN del growth inactive, Autophagy mod inactive, Insulin prom inh 85 and bCat KO growth inactive.
CCC(C)(C)C1CCc2nc3ccccc3c(C(=O)OC(C)C(=O)Nc3c(C)n(C)n(-c4ccccc4)c3=O)c2C1 (centres undefined) was read as Lmaj promast 84, Ins promoter up inactive, PTEN del growth inactive, Autophagy mod inactive, Insulin prom inh inactive and bCat KO growth inactive.
For Oc1ccc(COCc2ccccc2)c2cccnc12 the results were Lmaj promast 101, PTEN del growth 2.3, Autophagy mod inactive and bCat KO growth 3.9.
O=C(O)c1ccc(N/N=C/C2=C(N3CCOCC3)C(=C\c3ccccc3)/CC2)cc1 was read as Ins promoter up inactive.
For COC(=O)c1cc(=O)cc(C(=O)OC)o1 the results were Lmaj promast inactive, PTEN del growth inactive, Autophagy mod inactive, Insulin prom inh inactive and bCat KO growth inactive.
`Cc1ccc(CNS(=O)(=O)NCc2cccs2)cc1` gave Lmaj promast inactive, Ins promoter up inactive, Autophagy mod inactive and Insulin prom inh 76.9.
`CC(C)(C)C(=O)NC(=S)Nc1ccccc1C(=O)NC1CCCCC1` gave Lmaj promast inactive, Ins promoter up inactive and Autophagy mod inactive.
`CCn1c(=O)n(CC)c2cc(S(=O)(=O)N3CCc4ccccc43)ccc21` gave Lmaj promast 87.0, Ins promoter up inactive, PTEN del growth inactive, Autophagy mod inactive, Insulin prom inh inactive and bCat KO growth inactive.
Screening C=CCSc1nc2[nH]ncc2c(=O)[nH]1 returned Lmaj promast inactive, Ins promoter up inactive and Autophagy mod inactive.
For Clc1cccc(CSc2ccc(-c3cccnc3)nn2)c1 the results were Lmaj promast inactive, Ins promoter up inactive, Autophagy mod inactive and Insulin prom inh inactive.
For O=C(Nc1nc(-c2ccc(Cl)s2)cs1)c1ccco1 the results were Lmaj promast inactive, Ins promoter up inactive and Autophagy mod inactive.
Screening CC(C)(C)c1ccccc1OCCCCCn1ccnc1 returned Lmaj promast 95, Ins promoter up inactive, Autophagy mod inactive and Insulin prom inh inactive.
For Cc1cc2cc(C(c3nnnn3Cc3ccccc3)N3CCc4ccccc43)c(=O)[nH]c2cc1C (centres undefined) the results were Lmaj promast 99, Ins promoter up inactive, PTEN del growth inactive, Autophagy mod inactive, Insulin prom inh inactive and bCat KO growth inactive.
COc1cc(NC(=O)CN2C(=O)NC(C)(CC(C)C)C2=O)cc(OC)c1 (centres undefined) was read as Lmaj promast inactive, Ins promoter up inactive, PTEN del growth inactive, Autophagy mod inactive, Insulin prom inh inactive and bCat KO growth inactive.
CC1CC(C)(C)Nc2ccc(N=O)cc21 (centres undefined) was read as Lmaj promast 100, Ins promoter up 4.1, Autophagy mod active and Insulin prom inh inactive.
CCOC(=O)c1c(NC(=O)c2ccccc2)sc2c(O)c(CN(CC)CC)ccc12 was read as Lmaj promast 100.3, Ins promoter up inactive, PTEN del growth inactive, Autophagy mod inactive and bCat KO growth inactive.
COc1ccc(C2NC(=O)c3sc4nc(C)c(C(C)=O)c(-c5ccc(Cl)cc5)c4c3N2)cc1 (centres undefined) was read as Lmaj promast inactive, Ins promoter up inactive, PTEN del growth inactive, Autophagy mod inactive and bCat KO growth inactive.
CCOc1ccc(C(=O)NC(=S)Nc2ccc(N3CCC(C)CC3)cc2)cc1[N+](=O)[O-] was read as Lmaj promast 87, Ins promoter up inactive, PTEN del growth inactive, Autophagy mod inactive and bCat KO growth inactive.
For COc1ccccc1-c1nnc2sc(-c3cc4ccccc4o3)nn12 the results were Lmaj promast inactive, Ins promoter up inactive, PTEN del growth inactive, Autophagy mod inactive and bCat KO growth inactive.
For CCOC(=O)c1cc(-c2ccncc2)nc2c1c(C)nn2-c1ccccn1 the results were Lmaj promast 100, PTEN del growth inactive, Autophagy mod inactive, Insulin prom inh inactive and bCat KO growth inactive.
Screening COc1ccc(NCc2ccc3c(c2)OCO3)cc1Cl returned Lmaj promast 83.7, Ins promoter up inactive, PTEN del growth inactive, Autophagy mod inactive, Insulin prom inh inactive and bCat KO growth inactive.
Screening Clc1ccc(SCCCN2CCCCC2)cc1 returned Ins promoter up inactive.
For CN(C)c1ccc(NC(=O)CCCc2ccccc2)cc1 the results were Lmaj promast 76.5, Ins promoter up inactive, PTEN del growth inactive, Autophagy mod inactive, Insulin prom inh inactive and bCat KO growth inactive.
`COc1ccc(-c2nc(CN(CC3CCC(=O)N3)C(C)C)c(C)o2)c(C)c1C` (centres undefined) gave Lmaj promast 79, Autophagy mod inactive and Insulin prom inh inactive.
For CC1(C)CC(=O)C=C(NNC(=O)c2ccccc2)C1 the results were Lmaj promast inactive, Ins promoter up inactive, PTEN del growth inactive, Autophagy mod inactive, Insulin prom inh inactive and bCat KO growth inactive.
CC(C)Oc1ccc(/C(O)=C2/C(=O)C(=O)N(CCN(C)C)C2c2ccco2)cc1 (centres undefined) was read as Lmaj promast 89, PTEN del growth inactive, Autophagy mod inactive, Insulin prom inh inactive and bCat KO growth inactive.
CC(/C=N/NC(=O)c1cccnc1)=C\c1ccccc1 was read as Lmaj promast inactive, Ins promoter up inactive, Autophagy mod inactive and Insulin prom inh inactive.
COc1ccc(CCn2c(C)c(C(C)=O)c(C(C)=O)c2C)cc1OC was read as Lmaj promast inactive, Ins promoter up inactive, Autophagy mod inactive and Insulin prom inh inactive.

Screening data deposited in PubChem BioAssay by several laboratories.
